Results taken from PubChem BioAssay (NCI).
Values joined by “and” are separate entries in the source; they are usually repeats but may differ in a detail not shown here. Identical values can stand only once. About 83,000 compounds went through this panel and 20% of them were active in at least one assay; those are over-represented in the sample as a whole.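 Growth was measured after 48 h exposure to one concentration of compound in 96-well plates. Values under 10 count as active.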 Active and inactive are the calls of the source.

Tests used:
Assay in all cases: NCI-60 one-dose screen, 48 h (100 = growth as untreated, 0 = no growth, -100 = all killed)
Conditions in all cases: 10 µM unless noted
HCT-15 colon = tested on: HCT-15 colon
HT29 colon = tested on: HT29 colon
SNB-75 CNS = tested on: SNB-75 CNS
SNB-19 CNS = tested on: SNB-19 CNS
U251 CNS = tested on: U251 CNS
PC-3 prostate = tested on: PC-3 prostate
SK-MEL-5 melanoma = tested on: SK-MEL-5 melanoma
LOX IMVI melanoma = tested on: LOX IMVI melanoma
SK-MEL-28 melanoma = tested on: SK-MEL-28 melanoma
SK-MEL-2 melanoma = tested on: SK-MEL-2 melanoma
EKVX NSCLC = tested on: EKVX NSCLC
SN12C renal = tested on: SN12C renal
UO-31 renal = tested on: UO-31 renal
TK-10 renal = tested on: TK-10 renal
ACHN renal = tested on: ACHN renal
CAKI-1 renal = tested on: CAKI-1 renal
A498 renal = tested on: A498 renal
CCRF-CEM leukemia = tested on: CCRF-CEM leukemia
MOLT-4 leukemia = tested on: MOLT-4 leukemia
UACC-62 melanoma = tested on: UACC-62 melanoma

Measured: growth

CC1(C)CC(=O)C2=C(C1)OC(N)=C(c1nc3ccccc3[nH]1)C2c1ccc(Cl)cc1 (configuration not stated)
-40.8% (active) and 104% (inactive): SK-MEL-5 melanoma
inactive: HCT-15 colon 39.8% and 106% | HT29 colon 86.8% and 115% | SNB-75 CNS 65.4% and 124% | SNB-19 CNS 50% and 99.9% | U251 CNS 45.1% and 112% | PC-3 prostate 35.6% and 107% | LOX IMVI melanoma 42.9% and 107% | SK-MEL-28 melanoma 30.1% and 109% | SK-MEL-2 melanoma 43.5% and 112% | EKVX NSCLC 57% and 100% | SN12C renal 79.7% and 105% | UO-31 renal 71.2% and 86.4% | TK-10 renal 71.7% and 106% | ACHN renal 62.4% and 106% | CAKI-1 renal 63.9% and 103% | A498 renal 66.9% and 149% | CCRF-CEM leukemia 31.8% and 102% | MOLT-4 leukemia 17.6% and 103%

C/C(=N\Nc1ccc(S(N)(=O)=O)cc1)c1cnn(-c2cc(=O)[nH]c3ccc(Br)cc23)c1C
active: CCRF-CEM leukemia 8.23%
inactive: HCT-15 colon 91.2% | HT29 colon 98.8% | SNB-75 CNS 22% | SNB-19 CNS 46% | U251 CNS 37.9% | PC-3 prostate 58.3% | SK-MEL-5 melanoma 55% | LOX IMVI melanoma 38.2% | SK-MEL-28 melanoma 34.7% | SK-MEL-2 melanoma 20% | EKVX NSCLC 72.1% | SN12C renal 61.2% | UO-31 renal 54.8% | TK-10 renal 146% | ACHN renal 81% | CAKI-1 renal 76.7% | A498 renal 115% | MOLT-4 leukemia 18.5%

CN1CCN(C(=O)Oc2cc3c(c4ccccc24)[C@H](CCl)CN3C(=O)c2cc3cc(OCCCN4CCC4)ccc3[nH]2)[C@H]2CSSC[C@H]21
active: HCT-15 colon -1.96% | HT29 colon -1.25% | SNB-75 CNS -77.2% | SNB-19 CNS -15% | U251 CNS 6.86% | PC-3 prostate -8.67% | SK-MEL-5 melanoma -21.2% | LOX IMVI melanoma -23.9% | SK-MEL-28 melanoma -51.1% | SK-MEL-2 melanoma -92.7% | EKVX NSCLC -38.3% | SN12C renal -7.03% | UO-31 renal -11.4% | TK-10 renal 4.65% | ACHN renal -11.6% | CAKI-1 renal 6.04% | A498 renal -17.6% | CCRF-CEM leukemia -25.8% | MOLT-4 leukemia -11.6%

CN(C)c1nc(NCCNS(=O)(=O)c2ccc(C3=Nc4c(N)nc(N)nc4NC(c4ccc(Cl)cc4)C3)cc2)nc(N2CCOCC2)n1 (configuration not stated)
active: LOX IMVI melanoma -2.54%
inactive: HCT-15 colon 61% | HT29 colon 30% | SNB-75 CNS 57.9% | SNB-19 CNS 46.6% | U251 CNS 49.5% | PC-3 prostate 26.4% | SK-MEL-5 melanoma 20.1% | SK-MEL-28 melanoma 66.4% | SK-MEL-2 melanoma 98.5% | EKVX NSCLC 37.6% | SN12C renal 37% | UO-31 renal 59.9% | TK-10 renal 86.8% | ACHN renal 69.2% | CAKI-1 renal 41.7% | A498 renal 108% | CCRF-CEM leukemia 17.3% | MOLT-4 leukemia 13.9%

COc1ccc2oc(=O)c(-c3csc(N/N=C(\C)c4cc(OC)c(OC)c(OC)c4)n3)cc2c1
inactive: HCT-15 colon 86.8% | HT29 colon 113% | SNB-75 CNS 154% | SNB-19 CNS 86.6% | U251 CNS 92.3% | PC-3 prostate 67.6% | SK-MEL-5 melanoma 69.6% | UACC-62 melanoma 93.1% | SK-MEL-28 melanoma 102% | SK-MEL-2 melanoma 99.7% | EKVX NSCLC 94.7% | SN12C renal 80.5% | UO-31 renal 90.8% | TK-10 renal 94.2% | ACHN renal 78.7% | CAKI-1 renal 97.8% | A498 renal 145% | CCRF-CEM leukemia 81.3% | MOLT-4 leukemia 81%

COc1ccc(NC(=O)Nc2nc3ccc([N+](=O)[O-])cc3s2)cc1
active: HCT-15 colon 9.87% | U251 CNS 0.863% | SK-MEL-5 melanoma -70.7% | EKVX NSCLC 9.23% | SN12C renal 9.66% | UO-31 renal -5.06% | MOLT-4 leukemia 8.05%
inactive: HT29 colon 58.1% | SNB-75 CNS 62.3% | SNB-19 CNS 14.6% | PC-3 prostate 10.5% | UACC-62 melanoma 36.2% | SK-MEL-28 melanoma 47.7% | SK-MEL-2 melanoma 33.4% | TK-10 renal 29.7% | ACHN renal 10.8% | A498 renal 21.8% | CCRF-CEM leukemia 11.2%

C[C@@H](Nc1c(C#N)cnc2ccc(-c3cnc4[nH]ncc4c3)cc12)c1ccccc1
inactive: HT29 colon 79.5% | SNB-19 CNS 30.7% | PC-3 prostate 13.4% | LOX IMVI melanoma 16% | SK-MEL-28 melanoma 15.4% | SN12C renal 11.3%
active: HCT-15 colon 8.64% | SNB-75 CNS -26.9% | SK-MEL-5 melanoma -67.5% | UACC-62 melanoma -16% | SK-MEL-2 melanoma -24.8% | EKVX NSCLC -31.9% | UO-31 renal 8.19% | TK-10 renal -6.48% | ACHN renal 4.37% | CAKI-1 renal 4.1% | A498 renal -40.2% | CCRF-CEM leukemia 0.263% | MOLT-4 leukemia -34.5%

CCCCNc1ccc2c3c(cccc13)C(=O)N(c1cccc(-c3nn(-c4ccccc4)cc3-c3nc4ccccc4s3)c1)C2=O
inactive: HCT-15 colon 108% | HT29 colon 114% | SNB-75 CNS 92.8% | SNB-19 CNS 106% | PC-3 prostate 87.7% | SK-MEL-5 melanoma 96.3% | UACC-62 melanoma 88.3% | LOX IMVI melanoma 94.4% | SK-MEL-28 melanoma 101% | SK-MEL-2 melanoma 98.1% | EKVX NSCLC 96.4% | SN12C renal 101% | UO-31 renal 70.4% | TK-10 renal 110% | ACHN renal 96.3% | CAKI-1 renal 82.2% | CCRF-CEM leukemia 105% | MOLT-4 leukemia 113%

COc1ccc(S(=O)(=O)Nc2ccc(-c3ccc4c(c3)NC(=O)/C4=C\c3ccc[nH]3)cc2)cc1OC
inactive: HCT-15 colon 41.4% | SNB-75 CNS 13.9% | PC-3 prostate 44.5% | SK-MEL-5 melanoma 20.3% | UO-31 renal 54.7% | TK-10 renal 11.7% | A498 renal 121% | CCRF-CEM leukemia 58.6% | MOLT-4 leukemia 49%
active: HT29 colon 8.82% | SNB-19 CNS 3.61% | UACC-62 melanoma -45.9% | LOX IMVI melanoma -30.1% | SK-MEL-28 melanoma -90.6% | EKVX NSCLC -27.8% | SN12C renal -0.885% | ACHN renal -31.4% | CAKI-1 renal -11%

CN(C)c1nc(NCCNS(=O)(=O)c2ccc(C(=O)/C=C/c3ccc(C(F)(F)F)cc3)cc2)nc(N2CCOCC2)n1
active: HCT-15 colon -78.2% | HT29 colon -73% | PC-3 prostate -60.1% | SK-MEL-5 melanoma -42.8% | LOX IMVI melanoma -99.2% | SK-MEL-28 melanoma -9.43% | UO-31 renal -61.9% | ACHN renal -33.2% | CAKI-1 renal -32.7% | CCRF-CEM leukemia -29% | MOLT-4 leukemia -19.1%
inactive: SNB-75 CNS 59.5% | SNB-19 CNS 57.8% | UACC-62 melanoma 48.2% | SK-MEL-2 melanoma 74.8% | EKVX NSCLC 37.1% | SN12C renal 39.9% | TK-10 renal 70.4% | A498 renal 72.5%

CN(C)CCCc1ccc(Nc2cnn(C)c(=O)c2Cl)cc1
inactive: HCT-15 colon 96.6% | HT29 colon 105% | SNB-75 CNS 74.2% | SNB-19 CNS 103% | U251 CNS 105% | PC-3 prostate 91% | SK-MEL-5 melanoma 93.2% | LOX IMVI melanoma 101% | SK-MEL-2 melanoma 112% | EKVX NSCLC 98.1% | SN12C renal 100% | UO-31 renal 88.1% | TK-10 renal 109% | ACHN renal 113% | CAKI-1 renal 83.5% | A498 renal 94.7% | CCRF-CEM leukemia 102% | MOLT-4 leukemia 115%

COc1sc(/C=N/NC(=O)c2[nH]c3ccc(Br)cc3c2-c2ccccc2)cc1Br
active: HCT-15 colon 7.77% | HT29 colon -26.9% | U251 CNS -11.2% | SK-MEL-5 melanoma -53.5% | LOX IMVI melanoma -23.4% | SN12C renal 5.93% | ACHN renal 7.58% | CCRF-CEM leukemia 6.23% | MOLT-4 leukemia -2.1%
inactive: SNB-75 CNS 57.1% | SNB-19 CNS 14.7% | PC-3 prostate 19.4% | SK-MEL-28 melanoma 18.2% | SK-MEL-2 melanoma 15.4% | EKVX NSCLC 13.5% | UO-31 renal 31.1% | TK-10 renal 64.6% | A498 renal 134%

COC(=O)CSC1=C(C)C(=O)C(OC)=C(OC)C1=O
inactive: HCT-15 colon 86.3% | HT29 colon 103% | SNB-75 CNS 66.6% | SNB-19 CNS 90.3% | PC-3 prostate 76.9% | SK-MEL-5 melanoma 86.4% | UACC-62 melanoma 70.5% | LOX IMVI melanoma 83.3% | SK-MEL-28 melanoma 104% | SK-MEL-2 melanoma 103% | EKVX NSCLC 91% | SN12C renal 96.2% | UO-31 renal 80.7% | TK-10 renal 106% | ACHN renal 96.4% | CAKI-1 renal 77.4% | A498 renal 90.4% | CCRF-CEM leukemia 25% | MOLT-4 leukemia 17.5%
